Screens as filed in PubChem BioAssay.
Tau ThT inhib = tau fibrillization inhibition (ThT binding) | P10636 | Potency, µM (doses to about 57.4 µM), inactives show top-dose activity, negative = inhibition, hits mostly inhibitors | 270,000 compounds, 2.1% hits | recombinant tau K18 P301L, heparin-induced fibrillization, ThT fluorescence; note: potency is the fitted concentration of half-maximal effect; % is set by controls: 0 for no effect and ±100 for the full control effect; nearly all actives have a fitted effect of over 55% in size
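Heparin-induced fibrillization of the P301L-mutant K18 repeat-domain fragment of human tau was followed by ThT binding in quantitative high-throughput format.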
Tau fibril FP = blocks human tau fibril formation measured by polarization. P10636. K18 P301L tau heparin fibrillization, Alexa594 FP, 6 h. Potency, µM (top dose mostly 57.7 µM), without a hit: at the highest dose activity, negative = inhibition, hits mostly inhibitors. 280,000 compounds, 0.39% hits; note: potency is the fitted concentration of half-maximal effect; % is set by controls: 0 for no effect and ±100 for the full control effect; nearly all actives have a fitted effect of over 55% in size
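FP of Alexa 594-tau after heparin (20 uM) induction. Substrate: human K18 P301L, 15 uM unlabeled, 0.24 uM labeled. Buffer 100 mM sodium acetate pH 7. 6 hr, 37 C.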
TRb-SRC2 inh = disrupts binding of human TR beta to SRC2. P10828. TRbeta-SRC2 peptide binding, fluorescence polarization; receptor liganded with 1 µM T3. Potency, µM (titrated, usually from 106 µM), inactives show top-dose activity change, negative = inhibition, usual class: inhibitors. 280,000 compounds, 0.065% hits. AID 1469;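 note: potency is the fitted concentration of half-maximal effect; plate controls were bound peptide for no effect and peptide without receptor for full effect; nearly all actives have a fitted effect of over 50% in size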
Target sequence (P10828 whole entry, looked up): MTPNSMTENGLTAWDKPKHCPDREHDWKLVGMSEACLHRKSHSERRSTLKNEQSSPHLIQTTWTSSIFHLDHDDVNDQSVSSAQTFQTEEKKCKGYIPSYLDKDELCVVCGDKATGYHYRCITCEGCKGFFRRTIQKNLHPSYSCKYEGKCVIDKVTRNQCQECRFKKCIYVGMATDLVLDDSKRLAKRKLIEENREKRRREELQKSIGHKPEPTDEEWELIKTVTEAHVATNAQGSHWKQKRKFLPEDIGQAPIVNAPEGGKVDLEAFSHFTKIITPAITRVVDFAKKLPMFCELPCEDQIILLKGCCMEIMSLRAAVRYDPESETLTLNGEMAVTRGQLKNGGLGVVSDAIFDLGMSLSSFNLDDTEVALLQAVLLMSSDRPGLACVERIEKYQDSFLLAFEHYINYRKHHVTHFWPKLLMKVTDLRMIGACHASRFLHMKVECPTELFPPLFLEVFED
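Each compound concentration gave % activity, normalized to unbound and bound Texas Red SRC2 controls, from polarization read after 5 hr ambient incubation with T3-loaded human TRb LBD.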
TR SRC2 fluor cs = counter-screen for TRb-SRC2 inhibitors: fluorescence interference | Potency, µM (doses to about 106 µM), for the others: top-dose fluorescence change, negative = quenching | 280,000 compounds, 0.29% hits | TRb/SRC2 Texas Red total fluorescence interference; active = well fitted curve in either direction with a large enough effect; inconclusive = small, poorly fitted or top-dose-only effect; note: potency is the fitted concentration of half-maximal effect; % is set by controls: 0 for no effect and ±100 for the full control effect
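Human TRβ ligand-binding domain (0.6 uM) and Texas Red SRC2 peptide (20 nM) in Tris buffer with 1 uM T3 and 5% DMSO were incubated with pinned compound for 5 hr at ambient temperature. Total fluorescence was computed as S + 2P (555/632 nm).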
Tau fluor counter = counter-screen for tau fibril formation inhibitors | tau K18 P301L Alexa594 fluorescence, heparin fibrillization | Potency, µM (top dose mostly 57.7 µM), inactives show at the highest dose activity change, negative = decrease | 280,000 compounds, 0.93% hits; note: potency is the fitted concentration of half-maximal effect; % is set by controls: 0 for no effect and ±100 for the full control effect; nearly all actives have a fitted effect of over 55% in size
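Human K18 P301L tau (15 uM unlabeled plus 0.24 uM Alexa 594-labeled, final) in 100 mM sodium acetate pH 7 was mixed with compound and 20 uM heparin and incubated 6 hr at 37 C.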
Tau fibril TEM = Inhibits tau K18 fibrillization by TEM grading; 45 compounds, 70% hits; AID 1719; recombinant tau K18 P301L fibrillization, TEM grading; stronger effect = higher value; shares compounds with Tau ThT inhib; fibril grade (0 = clumped fibrils, 4 = only tiny pieces) (test concentration not listed);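 active = compounds whose electron micrographs showed tau fibrils broken into shorter filaments or fragments, graded high on fibril breakup; inconclusive = micrographs gave an unclear fibril picture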
tau fibril sed = reduces sedimented tau K18 P301L aggregates; shares compounds with Tau ThT inhib; recombinant tau K18 P301L (four-repeat tau fragment), sedimentation SDS-PAGE densitometry; inhibition, % at 100 µM; 110 compounds, 50% hits; in the data active = inhibition above about 40%; inconclusive = no clear call, values can overlap the other calls; inactive = below about 18%
* marks the source's active call; other numbers are inactive results; ? = inconclusive; / = no result shown; ! = not active in a repeat; [ ] = remark or other dose. Hits are enriched below; roughly 3.1% of the tested compounds scored in any of these assays. Unless noted, calls come from the whole dose curve; as a rule, active = well fitted curve in the direction sought with a large enough effect; inconclusive = small, poorly fitted or top-dose-only effect, or another doubt; inactive = no such curve, though single readings can be large; an effect the other way counts as inactive or inconclusive.

SMILES	Tau ThT inhib	Tau fibril FP	TRb-SRC2 inh	TR SRC2 fluor cs	Tau fluor counter	Tau fibril TEM	tau fibril sed
Cc1ccc(C)c(N(C)S(=O)(=O)c2ccc3[nH]cc(C(=O)NCCN4CCOCC4)c(=O)c3c2)c1	2%	-8%	-6%	0%	-19%	/	/
NC(=O)Nc1ccc(Nc2ccccc2)cc1	?	3%	6%	4%	?	/	/
Cc1ccccc1NC(=O)CSc1ccc(-c2ccco2)nn1	-8%	4%	3%	-4%	-5%	/	/
CCOC(=O)C1(Cc2ccc(OC)cc2)CCN(C(=O)CN2CCCCC2=O)CC1	-18%	-9%	-8%	0%	-16%	/	/
CCC1C2CN(C(C)=O)CC=C2C(C#N)=C(N)C1(C#N)C#N (configuration not stated)	?	?	9%	3%	-13%	/	/
O=C(NCc1ccc2c(c1)OCO2)C(=O)Nc1ccccc1	5%	6%	10%	-1%	12%	/	/
COC(=O)c1ccccc1NC(=O)Cn1cnc2sc(C)c(S(=O)(=O)N3CCC(C)CC3)c2c1=O	-3%	-13%	2%	-3%	-10%	/	/
CN(C)S(=O)(=O)c1cccc(N=C2NN=C(c3ccccc3)CS2)c1	8.9µM*	?	-5%	-5%	?	3*	?
O=[N+]([O-])c1cc(/C=N/O)ccc1N1CCCC1	?	-3%	-1%	-7%	-9%	/	/
COc1ccccc1Nc1ccc(Nc2ccccc2OC)nn1	?	13%	-4%	-7%	?	/	/
O=C(NCc1cccnc1)C1CCN(S(=O)(=O)c2cccs2)CC1	4µM*	?	-6%	-3%	4.5µM*[quencher]	/	13
Cn1[nH]c(CSc2ccc(Cl)cc2)cc1=O	?	?	-1%	-4%	?	/	16
CCc1ccc(S(=O)(=O)Nc2cc(SCC(=O)O)c(O)c3ccccc23)cc1	3.2µM*	8.9µM*	-1%	-6%	?	4*	77*
O=S(=O)(Nc1cccc(-c2ccc(N3CCCCC3)nn2)c1)c1ccc(F)cc1F	?	9%	3%	-7%	-24%	/	/
Cc1ccc(N2C(=O)SC(Cc3ccccc3)C2=O)cc1 (configuration not stated)	?	?	-10%	-1%	-24%	?	?
Nc1ccc(S(=O)(=O)O)cc1	/	/	6%[201 µM]	-3%[201 µM]	/	/	/
CCCN1C(=O)/C(=C/c2c(NCCCOCC)nc3c(C)cccn3c2=O)SC1=S	-9%	?	-6%	-5%	-8%	/	/
Cn1c(C(=O)c2ccccc2[N+](=O)[O-])nc2ccccc21	1%	-2%	8%	0%	-5%	/	/
COc1ccc(C2=C(C)C(=O)N(Cc3ccc(C(=O)NCc4ccc(C)cc4)cc3)S2(=O)=O)cc1	4%	3%	2%	0%	-3%	/	/
Cc1[nH]n(-c2ccc(Cl)cc2)c(=O)c1N=Nc1cccnc1	/	-7%	-5%	-3%	-3%	/	/
Cc1ccc(OCCSc2nc3ccc(NC(=O)c4cccs4)cc3s2)cc1	?	?	-6%	?	?	/	/
CCOC(=O)c1ccc(S(=O)(=O)Nc2nc3cc(S(=O)(=O)NC4=NCCCCC4)ccc3s2)cc1	11µM*	16µM*	-2%	0%	?	2*	68*
Cc1nc2ccccc2n1CCc1nc2c3ccccc3nc(SCc3cccc(F)c3)n2n1	-16%	-2%	5%	-1%	-14%	/	/
Cc1cc2c(N)cccc2nn1	3.2µM*	?	3%	-1%	?	3*	64*
Nc1cc(-c2ccncc2)c[nH]c1=O	1.4µM*	2µM*	?	-1%[201 µM]	?	3*	61*
Cc1ccc(NC(=O)CSc2nnc(C)c(=O)[nH]2)cc1C	-4%	-10%	-3%	3%	-13%	/	/
COc1cc(/C=N/N=C2/NC(=O)C(CC(=O)O)S2)ccc1OCc1ccc(Cl)cc1 (configuration not stated)	-8%	12%	5%	-19%	4%	/	18
CCOC(=O)c1nn(-c2ccccc2)c(=O)c2c(N)scc12	8.9µM*	?	4%	-8%	?	2*	73*
CC(=O)Oc1cc(OC(C)=O)c2c(=O)cc(-c3ccc(OC(C)=O)c(OC(C)=O)c3)oc2c1	?	?	-5%	-7%	?	/	/
